Screening results as filed in PubChem.
Rab9 prom act: Rab9 promoter activation; Huh7 Rab9 promoter-luciferase reporter, luminescence, 24 h; Potency, µM (series often up to 9.22 µM), for the others: at the highest dose activation, negative = inhibition, actives largely listed as activators; 320,000 tested, 2.8% active; also: % of control where 0% means no effect; nearly all actives have a fitted effect of over 60% in size
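Cell-based reporter: Huh7 stable for Rab9 promoter-driven luciferase, plated in reduced-serum medium with 10% FBS at 1500 cells/well, compound-treated 24 h at 37 °C, luminescence read after 10 min reagent.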
ELG1 genotox: genotoxicity induction in ELG1-luciferase HEK293T cells; HEK293T ELG1-luciferase reporter, luminescence, 16 h; Potency, µM (titrated, usually from 46 µM), for inactives: at the highest dose activity change, positive = activation, hits mostly activators; 330,000 tested, 1.3% active; AID 504466; also: % of control where 0% means no effect; nearly all actives have a fitted effect of over 60% in size
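Genotoxic stress is detected as increased luminescence from luciferase-tagged ELG1 in HEK293T cells, measured with ONE-Glo after a 16 hr treatment at 37 °C.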
SMN2 splice up: increases expression of the SMN2 splice variant. HEK293 SMN2-luciferase splicing reporter, luminescence, 30-36 h. Potency, µM (top dose mostly 46.1 µM), inactives show at the highest dose activity change, positive = activation, hits mostly activators. 210,000 tested, 2.8% active. AID 1458; also: % of control where 0% means no effect; nearly all actives have a fitted effect of over 55% in size
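HEK293 cells carry an SMN2 […]–luciferase reporter in which exon 7 inclusion puts luciferase in frame. Cells were plated 10-12 h before compound addition, then incubated 30-36 h at 37C. ONE-Glo luminescence was read; sodium butyrate at 4.5 mM final served as control.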
NPC1 promoter act: activates the NPC1 promoter; Huh7 NPC1 promoter luciferase reporter, 24 h; Potency, µM (highest dose often 9.22 µM), for inactives: top-dose activation, usual class: activators; 320,000 tested, 2.4% active; AID 485313; also: % of control where 0% means no effect; nearly all actives have a fitted effect of over 60% in size
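Readout is luciferase luminescence, reflecting NPC1 promoter activation in stably transfected Huh7 cells after 24 h compound exposure at 37 °C in reduced-serum medium with 10% FBS.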
FLuc counter: firefly luciferase modulation, counter-screen for miR-21 project; P08659; purified FLuc, Km substrates, luminescence inhibition; Potency, µM (titrated, usually from 57.5 µM), inactives show at the top dose activity change, negative = inhibition, hits mostly inhibitors; 360,000 tested, 6.9% active; AID 588342;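 also: plate controls were vehicle for no effect and reference inhibitor for full effect; nearly all actives have a fitted effect of over 55% in size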
Target sequence (P08659 whole entry, looked up): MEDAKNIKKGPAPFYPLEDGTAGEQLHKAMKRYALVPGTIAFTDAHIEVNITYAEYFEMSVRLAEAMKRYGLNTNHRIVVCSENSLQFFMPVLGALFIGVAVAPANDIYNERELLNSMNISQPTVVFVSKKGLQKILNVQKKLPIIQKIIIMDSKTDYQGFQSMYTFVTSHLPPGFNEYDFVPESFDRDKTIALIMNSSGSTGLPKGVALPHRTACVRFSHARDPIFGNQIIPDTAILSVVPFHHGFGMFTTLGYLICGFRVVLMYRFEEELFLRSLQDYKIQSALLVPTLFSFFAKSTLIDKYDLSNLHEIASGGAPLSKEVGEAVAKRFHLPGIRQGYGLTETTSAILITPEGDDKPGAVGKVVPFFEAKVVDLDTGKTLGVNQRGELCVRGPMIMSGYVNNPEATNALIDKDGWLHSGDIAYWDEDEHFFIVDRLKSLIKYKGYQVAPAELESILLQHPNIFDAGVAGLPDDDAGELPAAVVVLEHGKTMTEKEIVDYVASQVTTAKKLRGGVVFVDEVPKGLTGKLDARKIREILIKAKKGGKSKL
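Purified P. pyralis luciferase (10nM final) with 10uM D-luciferin and 10uM ATP (Km levels) in 50mM Tris acetate pH 7.5, 10mM Mg acetate, 0.01% Tween-20, 0.05% BSA; qHTS 6-point titration, ~60 µM downward; luminescence read.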
* hit, by the source's call; ? = inconclusive; nt = no result given; [ ] = another dose, or the depositor's remark. Most compounds without a hit are left out; they make up all but 7.4% or so of the library. Calls follow the shape of the dose curve; as a rule, active = well fitted curve in the direction sought with a large enough effect; inconclusive = small, poorly fitted or top-dose-only effect, or another doubt; inactive = no such curve, though single readings can be large; an effect the other way counts as inactive or inconclusive. Potency is read from the fitted curve at half-maximal effect.

SMILES | Rab9 prom act | ELG1 genotox | SMN2 splice up | NPC1 promoter act | FLuc counter
CC(C)OC(=O)CSc1nc2ccccc2s1 | -0.7% | ? | -20.4% | 1.2% | 23.9µM*
O=C(Cc1ccccc1)O/N=C1\CCCc2ccccc21 | 0.4% | 1.8% | 15.9% | -2.6% | 15.1µM*
COc1cc(S(=O)(=O)N2CCOCC2)ccc1NC(=O)COC(=O)CC12CC3CC(CC(C3)C1)C2 | 0.9% | -2.8% | -20.7% | 1.5% | 0.8%
CCc1ccc(NC(=O)N2CCCCCC2)cc1 | 1.78µM* | 20.6µM* | nt | 2.24µM* | 13.5µM*
O=C(Nc1ccc(Cl)cc1)c1cc2c(-c3ccccc3)nn(-c3ccccc3)c2s1 | nt | nt | 0.9% | nt | 0.3%
CC(C)=CC[C@@H](O)C1=CC(=O)c2c(O)ccc(O)c2C1=O | nt | nt | -99.5% | nt | nt
O=c1oc(-c2ccco2)nc2ccccc12 | 3.3% | 1.1% | 9.0% | -10.8% | ?
CCOC(=O)N1CCN(Cc2nc3cc(NC(=O)c4ccco4)ccc3n2CC)CC1 | 26.5% | 0.2% | nt | ? | 3.1%
COc1ccc2c(c1OC)C(=O)N(c1cccc(/C=C/C(=O)O)c1)C2 | 23.9% | ? | nt | 28.5% | 3.01µM*
O=C(c1ccc(F)cc1)c1ccc(N2CCCCC2)cc1 | 2.51µM* | ? | nt | 2.82µM* | 6.75µM*
CC(=O)Nc1ccc2c(c1)CCCC2 | 7.1% | 2.6% | nt | 2.7% | -13.8%
COc1c(C)cc(Br)cc1C(=O)Nc1cccc(NC(=O)c2ccco2)c1 | -8.2% | -28.2% | 0.2% | -6.3% | -17.2%
Cc1ccc2c(c1)C(=NC1CCCCC1)c1cc3ccccc3nc1-2 | ? | ? | 2.82µM* | 10.7% | 15.1µM*
Cc1occc1C(=O)Nc1cccc(C(F)(F)F)c1 | -9.5% | 1.9% | -35.8% | -9.3% | -15.4%
Cc1ccc(CSc2ccc(-c3ccco3)nn2)cc1 | 2.82µM* | ? | 11.2µM* | 3.55µM* | 4.78µM*
O=C(C#Cc1ccccc1)c1cccc([N+](=O)[O-])c1 | 0.3% | 10.4% | -30.4% | 1.0% | 10.7µM*
Cc1cccc(C(=O)Nc2ccc(C(=O)Nc3ccc(O)cc3)cc2)c1 | 9.3% | ? | nt | 0.8% | -4.0%
COc1ccc(CNc2ncnc3c2cnn3-c2ccc(C)c(C)c2)cc1 | nt | nt | nt | nt | -7.2%
CSc1ccc(C2c3[nH]c4ccccc4c3CCN2C(=O)CCC2CCCC2)cc1 (stereo not drawn) | nt | nt | nt | nt | -2.5%
CC(C)(C)c1ccc(C(=O)Cn2cnnc2C#N)cc1 | 4.0% | 2.9% | nt | 1.0% | -16.8%
COc1ccc(OC)c(NC(=O)Nc2cc(NC(=O)Nc3cc(OC)ccc3OC)c(C)nc2C)c1 | -3.0% | ? | 14.1µM* | -5.0% | 6.2%
COc1ccccc1-c1ccc(SCc2ccccc2)nn1 | ? | -0.2% | 29.6% | 26.5% | 13.5µM*
CCOc1ccc2nc(SCC(=O)Nc3cc(C)on3)c(C)cc2c1 | 2.9% | 0.9% | nt | -6.0% | 4.3%
Nc1[nH]n(-c2ccccc2)c(=O)c1N=Nc1ccccc1 | 3.55µM* | 20.6µM* | nt | 2.51µM* | 5.36µM*
CN1CCN(c2ccccc2NC(=O)c2cc3ccccc3o2)CC1 | 2.2% | 5.3% | -10.6% | 20.0% | ?
SMILES | Rab9 prom act | ELG1 genotox | SMN2 splice up | NPC1 promoter act | FLuc counter
CC(=O)NC(=S)Nc1ccc(NC(=O)c2cccs2)cc1 | ? | 13.8% | ? | ? | ?
c1ccc(-c2ccc(OCCCn3cncn3)cc2)cc1 | 21.8% | ? | -6.8% | 25.6% | 16.9µM*
CNC(=S)Nc1ccc(C23CC4CC(CC(C4)C2)C3)cc1 | 11.5% | -0.7% | nt | -0.4% | ?
Cc1ccccc1-c1nnc(-c2ccccc2C)o1 | ? | ? | 22.4µM* | ? | 6.75µM*
C/C(=C\C(=O)c1ccc(F)cc1)NCc1ccc2c(c1)OCO2 | -11.4%[1.84 µM] | 2.3% | -30.8% | -2.8% | -13.6%
COc1cc(CCC(=O)Nc2ccc(C)c(S(=O)(=O)N3CCCCCC3)c2)cc(OC)c1OC | -16.5% | -6.1% | nt | -11.8% | 0.0%
O=C(Nc1ccc2c(c1)N(C1CCCC1)C(=O)c1ccccc1S2)c1ccccc1F | nt | nt | nt | nt | 5.5%
Cc1ccc(C2(C)NC(=O)N(CC(=O)Nc3ccc(-c4nc5ccc(C)cc5s4)cc3)C2=O)cc1 (stereo not drawn) | ? | ? | nt | 1.78µM* | 2.39µM*
CCCC1CC(C)(c2csc(Nc3ccc(OCC)cc3)n2)OC1=O (stereo not drawn) | -1.6% | 7.8% | -92.0% | 0.1% | 19µM*
COc1cc(/C=N/NS(=O)(=O)c2ccc3ccccc3c2)ccc1OCc1ccc(C(=O)O)cc1 | 2µM* | ? | nt | 0.631µM* | 0.338µM*
Cc1cccc(Nc2nnc(SCc3cn4ccsc4n3)s2)c1 | -0.9% | 3.1% | -8.9% | 1.1% | 16.9µM*
C(=N\n1cnnc1)/c1cccs1 | 1.6% | 3.0% | ? | 4.5% | -0.3%
Cc1cc(=O)c2c(O)cc(O)c(C)c2o1 | nt | nt | -2.7% | nt | nt
O=C(CCCSc1nnnn1-c1ccccc1)c1ccc(F)cc1 | 0.0% | -5.6% | -21.7% | 3.1% | -0.2%
COc1ccc(NC(=O)N2CCc3nc(-c4ccccc4)c4c(c3C2)CO[C@@H](C)C4)cc1 | nt | nt | 7.8%[9.22 µM] | nt | nt
Cc1cccc(CNC(=O)CCn2c(=O)c3cccn3c3ccc(F)cc32)c1 | nt | nt | nt | nt | -1.1%
Cc1ccc(C(=O)NC(=S)Nc2ccccc2C(F)(F)F)cc1C | -2.4% | 1.2% | -16.9% | 2.6% | 23.9µM*
CCCCn1cc(S(=O)(=O)c2ccc(OC)cc2)c(=O)c2cc(CC)ccc21 | nt | nt | -1.1% | nt | 2.7%
COc1ccc(Cc2nc(-c3ccc(Br)o3)no2)cc1OC | ? | 5.9% | -18.2% | 12.9% | ?
Clc1ccsc1-c1ccnc(-n2cccc2)n1 | -2.5% | 11.6% | 7.5% | 12.2% | 16.9µM*
COc1cccc(NC(=O)C(=O)NCC2CCCN2S(=O)(=O)c2ccccc2)c1 (stereo not drawn) | ? | 2.9% | nt | 15.7% | 15.1µM*
CCC1CSC(Nc2ccc(C(=O)/C=C/c3ccc(Oc4ccccc4)cc3)cc2)=N1 (stereo not drawn) | -5.8% | 9.1% | -65.9% | -0.3% | 13.5µM*
C/C(=N\Nc1cccc2cccnc12)c1ccc(N)cc1 | 2.24µM* | ? | 11.2µM* | 2.82µM* | 4.26µM*
CCOC(=O)/C(C#N)=C\C=C1C=CN(C)C=C1 | 3.55µM* | ? | 15.8µM* | 2.51µM* | 9.53µM*
COc1ccc(Cl)cc1NC(=O)NCc1cccnc1 | 0.5% | 0.0% | nt | -7.3% | 15.1µM*
CCCOc1ccc(/C=N/Nc2ccc(C(=O)O)cc2)c(OCCC)c1 | ? | ? | -8.2% | 8.4% | 5.36µM*
O=C(N/N=C/c1cn(Cc2ccccc2)c2ccccc12)c1ccncc1 | -9.0% | -5.0% | -71.1% | -7.7% | ?
